# Source: PubChem BioAssay (Tox21)
# Results filed as inconclusive are left out. Entries that show only a call come without a potency. A number with no mark means an inactive call. Active and inactive are the calls of the source. Unless noted, calls come from the whole dose curve; as a rule, active = well fitted curve in the direction sought with a large enough effect in the repeat runs; inconclusive = weak or mixed curves; inactive = no such curve, though single readings can be large; an effect the other way counts as inactive or inconclusive. Non-standard residues stand in square brackets, D forms with d. Residues, ends and D or L forms follow the SMILES beside them. *: point of attachment. Sta = CC(C)C[C@H](N)[C@@H](O)CC(=O)O; Isovaleryl = CC(C)CC(=O)*
# Biological target: Androgen receptor (Homo sapiens) (UniProt P10275)
# Test: qHTS assay to identify small molecule antagonists of the androgen receptor (AR) signaling pathway using the MDA cell line in the presence of 0.5 nM R1881 (AID 1259243); note: nearly all actives have a fitted effect of over 50% in size; note: potency is the fitted concentration of half-maximal effect
# Conditions: MDA-kb2 MMTV-luciferase, R1881 0.5 nM, 16 h; series mostly up to 92.4 µM
# How it was run: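 MDA-kb2 human breast carcinoma cells carrying an MMTV-luciferase reporter (AR- and GR-responsive) were plated, rested 5 hr at 37C, dosed with compounds, then stimulated with 0.5 nM R1881 (final) for 16 hr; luminescence was read after ONE-Glo.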
# Sequence of Androgen receptor (Homo sapiens) (P10275 whole entry, looked up): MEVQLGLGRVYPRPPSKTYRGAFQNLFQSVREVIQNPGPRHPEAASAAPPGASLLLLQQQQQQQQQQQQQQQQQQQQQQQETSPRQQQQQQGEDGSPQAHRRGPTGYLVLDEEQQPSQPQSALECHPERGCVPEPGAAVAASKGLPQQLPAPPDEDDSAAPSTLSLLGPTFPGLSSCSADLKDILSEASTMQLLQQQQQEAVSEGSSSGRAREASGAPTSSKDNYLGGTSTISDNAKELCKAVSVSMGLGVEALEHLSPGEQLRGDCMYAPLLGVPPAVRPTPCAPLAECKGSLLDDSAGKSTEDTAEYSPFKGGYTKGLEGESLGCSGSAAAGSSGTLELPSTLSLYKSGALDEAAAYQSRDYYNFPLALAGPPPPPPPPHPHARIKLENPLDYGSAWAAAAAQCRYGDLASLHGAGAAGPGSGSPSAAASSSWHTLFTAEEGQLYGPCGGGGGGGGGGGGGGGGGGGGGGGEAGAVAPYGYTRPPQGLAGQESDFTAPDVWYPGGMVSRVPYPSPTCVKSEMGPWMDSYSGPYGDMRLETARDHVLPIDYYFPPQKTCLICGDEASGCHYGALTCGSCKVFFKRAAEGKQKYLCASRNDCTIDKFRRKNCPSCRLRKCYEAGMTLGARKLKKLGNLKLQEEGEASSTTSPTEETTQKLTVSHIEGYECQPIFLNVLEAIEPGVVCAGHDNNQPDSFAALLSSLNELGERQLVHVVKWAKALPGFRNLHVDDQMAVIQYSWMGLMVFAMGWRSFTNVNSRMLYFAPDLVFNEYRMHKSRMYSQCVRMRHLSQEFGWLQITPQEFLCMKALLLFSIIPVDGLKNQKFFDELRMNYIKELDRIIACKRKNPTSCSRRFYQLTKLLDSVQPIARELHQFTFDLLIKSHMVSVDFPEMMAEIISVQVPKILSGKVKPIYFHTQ
row,SMILES,Potency
1,CC(O)C(CO)C(C)O (stereo unspecified),inactive
2,C[C@@H](CN1CC(=O)NC(=O)C1)N1CC(=O)NC(=O)C1,inactive
3,CC/C=C\CCOC(=O)c1ccccc1,inactive
4,CCCc1ncc(C(=O)O)s1,inactive
5,CC(C)C(=O)Nc1cccc(C2CN3CCSC3=N2)c1 (stereo unspecified),inactive
6,CCCC(=O)C(CC)Sc1ccoc1C (stereo unspecified),inactive
7,Clc1ccc2c(c1)Nc1ccccc1S2,10.6 µM (active)
8,Cc1ccc2cccnc2c1,inactive

# Biological target: Estrogen receptor (Homo sapiens) (UniProt P03372)
# Test: qHTS assay to identify small molecule antagonists of the estrogen receptor alpha (ER-alpha) signaling pathway using the BG1 cell line in the presence of 0.1 nM 17-beta-estradiol (AID 1259244); note: nearly all actives have a fitted effect of over 50% in size
# Conditions: VM7Luc4E2 (BG1) ERE-luciferase, antagonist mode, 0.1 nM E2, 22 h; series mostly up to 92.4 µM
# How it was run: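 VM7Luc4E2 cells (endogenous full-length ER-alpha, stable 4xERE-luciferase) were grown 5 days in phenol red-free medium with charcoal-stripped FBS, then exposed 22 h at 37C to compounds plus 0.1 nM (final) 17beta-estradiol; ONE-Glo luminescence read-out.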
# Sequence of Estrogen receptor (Homo sapiens) (P03372 whole entry, looked up): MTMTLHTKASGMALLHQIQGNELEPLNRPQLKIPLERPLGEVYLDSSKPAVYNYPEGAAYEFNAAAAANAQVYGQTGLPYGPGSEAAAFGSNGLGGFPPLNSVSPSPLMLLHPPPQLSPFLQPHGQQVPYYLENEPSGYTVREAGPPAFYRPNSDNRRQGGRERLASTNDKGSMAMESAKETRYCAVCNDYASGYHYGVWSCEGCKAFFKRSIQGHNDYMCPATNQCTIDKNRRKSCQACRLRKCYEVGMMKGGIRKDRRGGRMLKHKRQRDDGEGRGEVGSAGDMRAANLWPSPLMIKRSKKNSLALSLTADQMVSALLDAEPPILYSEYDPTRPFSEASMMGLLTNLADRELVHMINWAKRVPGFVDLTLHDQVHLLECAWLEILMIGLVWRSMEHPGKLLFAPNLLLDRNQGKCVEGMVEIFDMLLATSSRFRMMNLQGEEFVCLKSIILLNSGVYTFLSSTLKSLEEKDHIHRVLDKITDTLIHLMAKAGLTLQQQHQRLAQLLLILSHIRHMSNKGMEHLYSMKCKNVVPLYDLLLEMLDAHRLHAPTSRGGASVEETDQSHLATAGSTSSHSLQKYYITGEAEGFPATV
SMILES,outcome,"activity change, negative = inhibition"
CCCCCCCCCCCCCC(=O)OCC,inactive,
CC(O)C(CO)C(C)O (stereo unspecified),inactive,
O=C(O)/C=C(\CC(=O)O)C(=O)O,inactive,
CC(=O)Nc1ccc(S(=O)(=O)Nc2cc(C)on2)cc1,inactive,
C[C@@H](CN1CC(=O)NC(=O)C1)N1CC(=O)NC(=O)C1,inactive,
CCN(CC)CC,inactive,
CC/C=C/CCCCCCCCCCOC(C)=O,inactive,
CC/C=C\CCOC(=O)c1ccccc1,inactive,
COC(=O)c1ccc(C(=O)O)cc1,inactive,
CCCCOCCCC,inactive,
CC(C)(C)c1ccc(N)cc1,inactive,
Cc1ccccc1OCC(=O)O,inactive,
O=C(O)Cc1c(Cl)ccc(Cl)c1Cl,inactive,
CCCCCCCCCCCCCCBr,inactive,
CCCCCCCC(=O)N(C)C,inactive,
COC(=O)/C=C(\C)CCC=C(C)C,inactive,
Clc1cc(Cl)c(Cl)c(Cl)c1Cl,inactive,
Cc1cc(C)c(N)c(Cl)c1,inactive,
CC(C)C(=O)Nc1cccc(C2CN3CCSC3=N2)c1 (stereo unspecified),inactive,
CCCC(=O)C(CC)Sc1ccoc1C (stereo unspecified),inactive,
CC(C)(C)C(=O)NCCCC(=O)O,inactive,
C=CCCCCCCCCCCCCCC,,-1.96% [at 19 µM]
Clc1ccc2c(c1)Nc1ccccc1S2,inactive,
Cc1ccc2cccnc2c1,inactive,
Cc1ccc(OC(=O)CC(C)C)cc1,inactive,

# System: not listed separately
# Test: qHTS assay to identify small molecule phospholipidosis (PLD) inducers (AID 1259344; active = well fitted curve in the direction sought with a large enough effect; an effect the other way counts as inactive or inconclusive)
# Conditions: HepG2 phospholipidosis, LipidTOX Red imaging, 24 h; series mostly up to 38.3 µM
# How it was run: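 HepG2 cells, 900/well, treated with compound plus LipidTOX Red for 24 h at 37 C; amiodarone positive and DMSO negative controls. Fixed with paraformaldehyde/Hoechst, then high-content imaging scored LipidTOX pit count and integrated intensity per well and per cell.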
SMILES,Potency,PLD induction
CC(C)CC(=O)N[C@H](C(=O)N[C@H](C(=O)N[C@@H](CC(C)C)[C@@H](O)CC(=O)N[C@@H](C)C(=O)N[C@@H](CC(C)C)[C@@H](O)CC(=O)O)C(C)C)C(C)C (Isovaleryl-VV[Sta]A[Sta]-OH),inactive,
O=C(O)CCC(=O)Nc1ccc(S(=O)(=O)Nc2nccs2)cc1,inactive,
O=C(O)/C=C(\CC(=O)O)C(=O)O,inactive,
CC(=O)Nc1ccc(S(=O)(=O)Nc2cc(C)on2)cc1,,3.97% [at 7.66 µM]
C[C@@H](CN1CC(=O)NC(=O)C1)N1CC(=O)NC(=O)C1,inactive,
COC(=O)C(c1ccccc1Cl)N1CCc2sccc2C1 (stereo unspecified),inactive,
COc1cc(C(=O)NC2CCCNC2)cc(OC)c1OC (stereo unspecified),inactive,
CC(C)(C)C(=O)NCCCC(=O)O,inactive,
